Screening results (PubChem BioAssay)
Rows were chosen to be rich in hits. Some 1.2% of all compounds tested hit in one or more screens of this group.
QS inhibitor: S. aureus quorum sensing inhibitors, primary screen, RNAIII-GFP reporter, flow cytometry. S. aureus RN6390 RNAIII-GFP reporter, AIP-induced, flow cytometry 3 h. inhibition, % at 2 µM. 24,000 compounds, 0.3% hits. AID 527, 2006;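 active = share of bacteria positive for the green fluorescent reporter and its mean brightness both inhibited by 50% or more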
FPR binder: human FPR ligands by binding competition, primary screen, cell-based, FPRL1 counter-screen, flow cytometry; inhibition, % (test concentration not listed); 24,000 compounds, 0.74% hits; fMet-Leu-Phe receptor (Homo sapiens), P21462; AID 440, 2006; FPR-expressing cells, fluorescent ligand binding
Target sequence (P21462 whole entry, looked up): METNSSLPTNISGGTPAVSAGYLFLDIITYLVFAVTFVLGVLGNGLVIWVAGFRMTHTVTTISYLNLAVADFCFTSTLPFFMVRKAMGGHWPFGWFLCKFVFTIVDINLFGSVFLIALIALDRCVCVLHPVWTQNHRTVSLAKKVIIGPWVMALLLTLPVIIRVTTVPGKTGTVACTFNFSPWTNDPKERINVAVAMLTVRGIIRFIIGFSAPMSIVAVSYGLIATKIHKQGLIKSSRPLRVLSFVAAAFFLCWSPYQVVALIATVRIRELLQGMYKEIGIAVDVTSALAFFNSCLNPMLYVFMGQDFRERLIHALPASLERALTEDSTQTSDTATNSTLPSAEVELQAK
FPRL1 binder: human FPRL1 ligands by binding competition, primary screen, cell-based, FPR counter-screen, flow cytometry. N-formyl peptide receptor 2 (Homo sapiens), P25090. FPRL1-expressing cells, fluorescent ligand binding inhibition. inhibition, % (test concentration not listed). 24,000 compounds, 0.3% hits
Hits are given with their value. Cut-off read from the data, not from the text of the source, unless noted: active = inhibition above about 30%; inconclusive = no clear call, values can overlap the other calls; inactive = below that.

What do the screens show for `Cc1ccc(OC(=O)NC2CCS(=O)(=O)C2)cc1C` (configuration not stated)?
QS inhibitor: inactive; FPR binder: inactive; FPRL1 binder: inactive

How did Cc1oc2cc(OCC(=O)O)ccc2c(=O)c1Oc1ccccc1 do in these assays?
QS inhibitor: inactive; FPR binder: inactive; FPRL1 binder: inactive

What do the screens show for `COc1ccc(-c2cc(N)n(S(=O)(=O)c3c(F)c(F)c(F)c(F)c3F)n2)cc1OC`?
QS inhibitor: inactive; FPR binder: inactive; FPRL1 binder: inactive

How did Cn1cccc1Cc1nnc(SCC(=O)Nc2ccc(Cl)cc2)n1-c1ccc(F)cc1 do in these assays?
QS inhibitor: inactive; FPR binder: inactive; FPRL1 binder: inactive

How did CCOC(=O)c1oc2cc(O)ccc2c(=O)c1-c1csc(C)n1 do in these assays?
FPR binder: inactive; FPRL1 binder: inactive

Results for COc1ccc(Oc2c(C)oc3cc(OC(=O)N4CCOCC4)ccc3c2=O)cc1 ?
QS inhibitor: inactive; FPR binder: inactive; FPRL1 binder: inactive

Results for Cc1cccc(-n2nc3c(c2NC(=O)c2ccco2)CSC3)c1C ?
QS inhibitor: inactive; FPR binder: 96.4; FPRL1 binder: inactive

Results for Cc1ccc2c(c1)N(CCC(=O)NCCCOC(C)C)C(=O)C(C)O2 (configuration not stated) ?
QS inhibitor: inactive; FPR binder: inactive; FPRL1 binder: inactive

How did O=C(Nc1ccc(F)cc1F)NC1CC(=O)N(Cc2ccccc2)C1 (configuration not stated) do in these assays?
QS inhibitor: inactive; FPR binder: inactive; FPRL1 binder: inactive

How did CCOc1ccccc1Oc1c(C)oc2cc(OC(=O)c3ccco3)ccc2c1=O do in these assays?
FPR binder: 79.3; FPRL1 binder: inactive

What do the screens show for `COc1ccc(NC(=O)CCc2ccccc2)cc1NC(=O)c1ccco1`?
QS inhibitor: inactive; FPR binder: inactive; FPRL1 binder: inactive

Results for CC(C)C(C(=O)Nc1ccc2c(c1)OCO2)N1C(=O)c2ccccc2C1=O (configuration not stated) ?
QS inhibitor: inactive; FPR binder: inactive; FPRL1 binder: inactive

How did COCCN1Cc2cccc(C(=O)NCc3ccc4c(c3)OCO4)c2C1=O do in these assays?
QS inhibitor: inactive; FPR binder: inactive; FPRL1 binder: 32.8

How did Cc1ccc(C)c(-n2c(CNC(=O)c3ccco3)nnc2SCC(=O)N2CCc3ccccc32)c1 do in these assays?
QS inhibitor: inactive; FPR binder: 55.1; FPRL1 binder: inactive

What do the screens show for `Cc1cc2oc(C(=O)NC3CCS(=O)(=O)C3)c(C)c2cc1C` (configuration not stated)?
QS inhibitor: inactive; FPR binder: 48.4; FPRL1 binder: 51.2

What do the screens show for `COc1ccccc1-c1c(C)oc2cc(OC(=O)c3ccco3)ccc2c1=O`?
FPR binder: 68.3; FPRL1 binder: inactive

Results for COc1ccc(S(=O)(=O)N2CCCC(C(=O)NCc3ccccn3)C2)cc1 (configuration not stated) ?
QS inhibitor: inactive; FPR binder: inactive; FPRL1 binder: inactive

Results for CC(=O)Nc1ccc(S(=O)(=O)/N=C2\SCCN2S(=O)(=O)c2ccc(NC(C)=O)cc2)cc1 ?
QS inhibitor: inactive; FPR binder: inactive; FPRL1 binder: inactive

What do the screens show for `O=C(CN1CCCN(S(=O)(=O)c2ccc(Br)cc2)CC1)Nc1ccc2cn[nH]c2c1`?
QS inhibitor: inactive; FPR binder: inactive; FPRL1 binder: inactive

How did Cc1ccc(-n2ncc3c(=O)n(CC(=O)N4CCCc5ccccc54)cnc32)cc1C do in these assays?
QS inhibitor: inactive; FPR binder: inactive; FPRL1 binder: inactive

How did Clc1ccc(OCc2nnc3n2N=C(c2ccc4c(c2)OCCO4)CS3)c(Cl)c1 do in these assays?
QS inhibitor: inactive; FPR binder: inactive; FPRL1 binder: inactive

Results for CCCn1cnc2c(cnn2-c2ccc(F)cc2)c1=O ?
QS inhibitor: inactive; FPR binder: inactive; FPRL1 binder: inactive

What do the screens show for `COCCN1Cc2cccc(C(=O)NCc3ccccn3)c2C1=O`?
QS inhibitor: inactive; FPR binder: inactive; FPRL1 binder: inactive

What do the screens show for `CCOC(=O)C1(CC)NC(c2cccc(F)c2)C2C(=O)N(CC)C(=O)C21` (configuration not stated)?
QS inhibitor: inactive; FPR binder: inactive; FPRL1 binder: inactive

Results for CC1(C)CC(=O)c2c(-c3cccs3)n[nH]c2C1 ?
QS inhibitor: inactive; FPR binder: inactive; FPRL1 binder: inactive

How did O=C(Cn1cnc2c(cnn2-c2ccc(F)cc2)c1=O)OCc1ccccc1 do in these assays?
QS inhibitor: inactive; FPR binder: 39.5; FPRL1 binder: 54.3

What do the screens show for `COc1ccc2c(=O)c(-c3ccccc3C)c(C)oc2c1`?
FPR binder: inactive; FPRL1 binder: inactive

Results for O=C(c1ccc(CS(=O)(=O)c2cccc(C(F)(F)F)c2)o1)N1CCN(c2ccccn2)CC1 ?
QS inhibitor: inactive; FPR binder: inactive; FPRL1 binder: inactive

What do the screens show for `CC(=O)NC(C)C(=O)OCc1ccc(Cl)cc1Cl` (configuration not stated)?
QS inhibitor: inactive; FPR binder: inactive; FPRL1 binder: inactive

How did O=C(NCCN1CCN(c2ccccc2F)CC1)c1cccn2c(=O)c3ccccc3nc12 do in these assays?
QS inhibitor: inactive; FPR binder: inactive; FPRL1 binder: inactive

Results for Cc1cc(Cl)c(S(=O)(=O)NC2CCCCC2)cc1OCC(=O)Nc1nncs1 ?
QS inhibitor: inactive; FPR binder: inactive; FPRL1 binder: inactive

How did CCN(CC)S(=O)(=O)c1ccc2oc(C(=O)NCc3ccc(F)cc3)c(C)c2c1 do in these assays?
QS inhibitor: inactive; FPR binder: inactive; FPRL1 binder: inactive

Results for CCOC(=O)c1oc2cc(O)ccc2c(=O)c1-c1ccccc1OC ?
FPR binder: 34.2; FPRL1 binder: inactive

How did CCOc1cc(NC(=O)c2ccco2)c(OCC)cc1NC(=O)CCc1ccc(OC)cc1 do in these assays?
QS inhibitor: inactive; FPR binder: 32.8; FPRL1 binder: inactive

How did Cc1ccc(C)c(-n2c(CNC(=O)c3ccco3)nnc2SCC(=O)Nc2nnc(C)s2)c1 do in these assays?
QS inhibitor: inactive; FPR binder: inactive; FPRL1 binder: inactive

How did O=C(Cn1c(=O)n(CCCC(=O)NC2CCCC2)c(=O)c2ccccc21)NCCC1=CCCCC1 do in these assays?
QS inhibitor: inactive; FPR binder: inactive; FPRL1 binder: inactive

What do the screens show for `CCC(SC1=Nc2ccccc2C2=NC(CC(C)C)C(=O)N12)C(=O)Nc1ccc2c(c1)OCO2` (configuration not stated)?
QS inhibitor: inactive; FPR binder: 58.3; FPRL1 binder: inactive

What do the screens show for `O=C(NCCN1CCN(c2ccccc2)CC1)c1cccn2c(=O)c3ccccc3nc12`?
QS inhibitor: 80.1; FPR binder: inactive; FPRL1 binder: inactive

Results for COc1ccccc1Oc1c(C)oc2cc(OC(=O)c3ccco3)ccc2c1=O ?
FPR binder: 92.8; FPRL1 binder: inactive

Results for Cc1ccc(-n2nc3c(c2NC(=O)c2ccc(Br)o2)CSC3)c(C)c1 ?
QS inhibitor: inactive; FPR binder: inactive; FPRL1 binder: inactive

How did CCCOc1ccc2c(=O)c(-c3cc(C(=O)OC)oc3C)c(C)oc2c1 do in these assays?
FPR binder: inactive; FPRL1 binder: inactive
